VACV Venus inh – inhibitors of vaccinia virus (Venus reporter). Vaccinia virus Venus reporter expression, fluorescence. Potency, µM (series often up to 36.5 µM), for the others: at the highest dose activity change, negative = inhibition, hits mostly inhibitors. 330,000 tested, 0.46% active; calls by dose curve; tested in A549 cells; note: potency is the fitted concentration of half-maximal effect; nearly all actives have a fitted effect of over 30% in size
VACV mCherry inh – vaccinia inhibition (mCherry reporter); 310,000 tested, 0.63% active; Vaccinia virus mCherry reporter infection, fluorescence; Potency, µM (doses to about 36.5 µM), for inactives: at the highest dose activity change, negative = inhibition, hits mostly inhibitors; calls by dose curve; tested in A549 cells; note: potency is the fitted concentration of half-maximal effect; nearly all actives have a fitted effect of over 35% in size
HCV inhibitor – inhibitors of hepatitis C virus infection. AID 651820. 340,000 tested, 3.4% active. Potency, µM (highest dose often 41.8 µM), for the others: at the highest dose activity change, negative = inhibition, actives largely listed as inhibitors. Huh7.5.1 HCVcc-Cre infection, luciferase reporter, 44 h; active = well fitted inhibition curve with a large enough effect; inconclusive = small, poorly fitted or top-dose-only effect, or another doubt; inactive = no such curve, though single readings can be large or run the other way; note: potency is the fitted concentration of half-maximal effect
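Infectious HCV cell culture screen: compound-treated cells (1,000/well, pre-plated 4 h) are infected with HCVcc-Cre at roughly 0.5 moi and grown 44 h. Infection is quantified by luciferase signal after 15 min substrate incubation at room temperature.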
FMDV antiviral – antivirals against foot and mouth disease virus; FMDV antiviral cell-based qHTS; Potency, µM (top dose mostly 57.9 µM), for the others: at the highest dose activity change, negative = inhibition, usual class: inhibitors; 410,000 tested, 1.2% active; AID 1159524; calls by dose curve; tested in HEK293T cells; note: read-out not given here; potency is the fitted concentration of half-maximal effect; nearly all actives have a fitted effect of over 45% in size
HCMV inh – inhibitors of human cytomegalovirus. HFF cells, HCMV-luciferase reporter, 72 h; hits give low values. activity change, negative = inhibition, % at 57.5 µM. 410,000 tested, 4.5% active. AID 1259415; in the data active = activity change below about -60%; inconclusive = no clear call, values can overlap the other calls; inactive = above about -39%
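Screen run at 2 compound doses on HFFs infected with reporter HCMV, MOI 1 PFU/cell. Luciferase activity from cell lysates at 72 h post infection gave inhibition relative to buffer-only and Salinomycin wells.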
Starred values were filed as active, the others as inactive; i = inactive; ? = inconclusive; / = no result given; [ ] = dose if it differs, or a comment. Rows were chosen to be rich in hits. Some 7.3% of all compounds tested hit in one or more screens of this group. % is set by controls: 0 for no effect and ±100 for the full control effect.

SMILES	VACV Venus inh	VACV mCherry inh	HCV inhibitor	FMDV antiviral	HCMV inh
CC(C)(C)c1ccc(C(=O)NCCC(=O)Nc2cc(Cl)ccc2N2CCOCC2)cc1	/	/	11.2µM*	3.6%	0.0
O=C(CCS(=O)(=O)c1nc(-c2ccc3c(c2)OCO3)cc(C(F)(F)F)n1)Nc1ccc(Br)cc1	-12.1%	i	/	?	-98.8*
COc1ccc(/C=N/NC(=O)CCOc2ccccc2C)cc1OC	-10.0%	-16.7%	16.3%	-10.1%	-79.0*
O=[N+]([O-])c1ccc(SCc2ccncc2)nc1	-16.4%	-20.5%	18.9%	8.2%	-83.7*
C=CCCC1CN(Cc2ccc(OC)cc2)S(=O)(=O)c2c(cccc2N2CCCC2)O1 (stereo unspecified)	/	/	/	/	-28.3
COc1ccc(NC(=O)c2c(C)oc3ccc(O)c(CN4CCN(Cc5ccccc5)CC4)c23)cc1Cl	-24.9%	-10.9%	/	-18.6%	-13.8
O=C(CSc1nnnn1C1CC1)N1CCN(Cc2ccccc2F)CC1	/	/	1.5%	-12.3%	-69.0*
O=Cc1[nH]c2ccccc2c1N(C(=O)CCl)c1ccc([N+](=O)[O-])cc1	-4.0%	-25.5%	?	-19.2%	-101.1*
CCN1CCN(c2ccc(S(=O)(=O)N3CCCCC3)cc2NC(=O)/C=C/c2ccc([N+](=O)[O-])cc2)CC1	-13.2%	?	?	?	-18.8
O=C(Nc1ccc(S(=O)(=O)N2CCOCC2)cc1)c1cc(S(=O)(=O)N2CCOCC2)ccc1Cl	-15.4%	-0.4%	?	-27.2%	-19.3
CCOc1ccc(CC(=O)Nc2c(C(=O)Nc3ccc(OC)cc3OC)oc3ccccc23)cc1	-21.4%	i	/	?	-4.6
CCN(CC(=O)Nc1ccc(NC(C)=O)cc1)C(=O)CSC(c1ccccc1)c1ccccc1	/	/	10µM*	-15.8%	?
CCN(c1ccccc1)S(=O)(=O)c1cc(NC(=O)COC(=O)C2CC2)ccc1Cl	-4.1%	-1.5%	-20.2%	-21.9%	78.6
O=C(CCS(=O)(=O)c1nc(-c2ccc3c(c2)OCO3)cc(C(F)(F)F)n1)Nc1ccccc1F	-19.9%	-3.6%	/	?	2.2
COc1ccc2c(C)c(Cl)c(=O)oc2c1	-2.6%	-8.5%	-6.6%	-21.0%	4.7
CN(C)S(=O)(=O)c1cccc(-c2nnc(-c3ccccc3)o2)c1	/	/	-0.8%	15.3%	-105.2*
O=c1cc(O)c2sc(Nc3ccc(Cl)c(F)c3)nc2[nH]1	7.9%	?	?	-5.4%	-76.5*
Cc1cc(C)c(S(=O)(=O)Nc2ccc3c4c(cccc24)CC3)c(C)c1	?	?	?	5.7%	-99.9*
COC(=O)[C@H]1[C@H](CO)[C@H]2Cn3c(ccc(Br)c3=O)[C@@H]1N2C(=O)NC(C)C	/	/	/	/	-28.6
CCN(CC(=O)Nc1ccc(NC(C)=O)cc1)C(=O)CSCC(=O)Nc1ccc(C)cc1	-8.1%	i	7.8%	4.7%	11.3
O=Nc1c(O)n(Cc2c(Cl)cccc2Cl)c2ccccc12	-26.1%	?	-0.1%	?	-79.4*
CNC(=O)c1ccccc1C1(O)c2ccccc2CCc2ccccc21	/	/	/	/	13.4
CCN1CCN(c2ccc(S(=O)(=O)N3CCCCC3)cc2NC(=O)/C=C/c2ccc(OC(F)F)cc2)CC1	?	?	?	-16.7%	-28.8
NCC1OC(OC2C(N)CC(N)[C@@H](O)[C@@H]2OC2O[C@H](CO)[C@@H](O[C@@H]3OC(CN)C(O)C(O)C3N)C2O)C(N)C(O)C1O (stereo partly specified)	-2.8%	-10.3%	/	-2.3%	/
c1ncc(CCCC2CCNCC2)[nH]1	/	/	/	-7.7%	/
SMILES	VACV Venus inh	VACV mCherry inh	HCV inhibitor	FMDV antiviral	HCMV inh
COc1cccc(NC(=O)c2csc3c2CCCCC3)c1	-13.9%	-15.5%	/	22.2%	81.1
O=C(Cc1cccs1)N1CCCC(c2nc3c(nnn3Cc3cccc(Cl)c3)c(=O)[nH]2)C1 (stereo unspecified)	/	/	4.2%	?	23.3
CC(=O)n1cc(N(C(=O)CCl)c2ccccc2)c2ccccc21	-11.6%	-19.7%	1µM*	14.1µM*	-97.6*
Cc1cc(S(=O)(=O)N(Cc2ccc(C(C)(C)C)cc2)Cc2cccs2)ccc1-n1cnnn1	-27.1%	-26.2%	-18.4%	9.7%	6.2
O=C(CSc1nnc(-c2ccc(OC(F)F)cc2)o1)N1CCOCC1	?	15.8µM*	?	/	54.2
OCCN1CN(c2ccccc2)C(=S)N(c2ccccc2)C1	/	/	/	/	37.7
O=C1N/C(=N\N=C\c2cccnc2)SC1Cc1ccc(SC(F)F)cc1 (stereo unspecified)	/	/	?	0.4%	-84.7*
Cn1cccc1C(=O)N1CCC[C@@]2(CCN(Cc3ccccc3)C2)C1	/	/	/	-7.2%	/
O=C(C1COc2ccccc2O1)N1CCN(c2nc3ccc(F)cc3s2)CC1 (stereo unspecified)	-12.5%	-9.5%	/	-24.2%	?
CCOc1ccc(OCC)c(NC(=O)C2CCCN(S(=O)(=O)c3cc(Br)cc4c3N(C(=O)CC)CC4)C2)c1 (stereo unspecified)	-14.0%	-12.9%	/	?	-29.0
C/C(=N\NC(=O)c1nnn(-c2nonc2N)c1CN1CCc2ccccc21)c1ccccc1O	/	/	?	4.5%	-98.2*
Cc1cc(Cl)ccc1OCC(=O)NCC(c1cccs1)N1CCOCC1 (stereo unspecified)	-25.1%	-13.2%	10µM*	31.6µM*	-72.2*
C=CC(=O)Nc1ccc(N(C)c2ccnc(Nc3ccc(N4CCN(C)CC4)cc3)n2)cc1	7.94µM*	6.31µM*	?	0.0%	83.2
CN1CCN(c2ccc(S(=O)(=O)N3CCCCC3)cc2NC(=O)/C=C/c2ccc(OC(F)F)cc2)CC1	12.6µM*	?	?	-3.5%	-12.8
CC(C)(C)c1nc2scc(-c3ccc(Br)cc3)c2c(=O)o1	-2.4%	i	26.6%	-9.7%	-23.9
Cc1cc(N/C=C/C(=O)c2cccs2)ccc1F	/	/	-10.7%	21.9%	-101.2*
CCc1ccc(NC(=O)c2cc3nc(-c4ccc(C)cc4)cc(C(F)(F)F)n3n2)cc1	-16.2%	-6.2%	/	-14.6%	14.1
O=C(Cc1ccccc1F)N1CCC(c2nc3c(nnn3Cc3cccc(Cl)c3)c(=O)[nH]2)CC1	-5.7%	-20.5%	/	-18.1%	-62.0*
COc1ccc(-c2csc3nc(C)n(-n4cccc4)c(=O)c23)cc1	-19.1%	/	?	-1.8%	-61.6*
COc1cc(C2NC(=O)N(C)C3=C2C(=O)N(c2ccccc2)C3)ccc1O (stereo unspecified)	12.9%	8.1%	/	-18.2%	-97.0*
CN1C(=O)C2C[C@@]3(Br)c4ccccc4N(OOSc4ccccc4)[C@H]3N2C(=O)[C@@H]1Cc1ccccc1 (stereo partly specified)	-20.6%	-5.8%	-49.4%	-4.2%	-71.2*
O=C(/C=C/c1ccc(Cl)c([N+](=O)[O-])c1)Nc1ccc(N2CCCC2)c(Cl)c1	11.0%	i	-16.7%	-18.5%	-67.5*
CCCc1c(C(=O)N/N=C(\CC)c2ccccc2)nnn1-c1nonc1N	-3.4%	-8.5%	/	-15.9%	-63.4*
Cc1nc2scc(-c3ccc(C(C)(C)C)cc3)c2c(=O)n1N	-15.5%	-14.3%	-10.9%	-28.4%	-78.1*

High-throughput results: PubChem BioAssay, National Center for Advancing Translational Sciences (NCATS)
